PubChem BioAssay AID624136 (Broad Institute, 2012)
Screen size: about 17,000 compounds; about 75 (0.4%) were called active.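 How the source made its calls: active means compounds whose four printed spots each glow above background more than chance allows, each with a p-value under 7%; inactive means the rest.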 For the sample, actives were picked, then their nearest neighbours and some compounds at random.

system: mutant tumor protein p53 (GST-tagged), Homo sapiens; assay: binders of human mutant p53, primary screen, biochemical, small molecule microarray, anti-GST fluorescence (AID 624136); settings: small molecule microarray binding

outcome, inactive:
Cc1ccccc1-c1nnc(SCC(=O)Nc2ccc(S(N)(=O)=O)cc2)n1C
CC(C)(C)c1cn2c3ccccc3nc2n1CCN1CCOCC1
CNC[C@H]1Oc2ccc(NS(=O)(=O)c3ccccc3)cc2CC(=O)N([C@H](C)CO)C[C@@H]1C
CC(C)NC(=O)Nc1ccc2c(c1)C(=O)N([C@@H](C)CO)C[C@@H](C)[C@H](CN(C)C)OCCCC[C@H](C)O2
NC(CC(=O)Nc1ccc(Cl)cc1)C(=O)O (stereo not given)
C[C@@H]1CN([C@@H](C)CO)C(=O)c2cccc(NC(=O)c3ccncc3)c2O[C@@H]1CN(C)CC1CC1
C[C@@H]1CN([C@@H](C)CO)C(=O)c2cccc(NS(=O)(=O)c3cn(C)cn3)c2O[C@@H]1CN(C)Cc1ccc(Cl)c(Cl)c1
COc1ccc(CN(C)C[C@H]2Oc3c(NC(=O)C4CCCCC4)cccc3C(=O)N([C@@H](C)CO)C[C@H]2C)cc1
CC(=O)Nc1ccc(NC(=O)CN(c2ccc(I)cc2)S(C)(=O)=O)cc1
CN(CCc1ccccn1)S(=O)(=O)c1ccc2c3c(cccc13)C(=O)N2
CNC[C@@H]1OCCCC[C@@H](C)Oc2ccc(NS(C)(=O)=O)cc2C(=O)N([C@H](C)CO)C[C@@H]1C
CCN1CCOC(CC(=O)Nc2ccc3c(c2)OCCO3)C1=O (stereo not given)
C[C@@H]1CN([C@H](C)CO)C(=O)c2cc(NC(=O)Cn3cnnn3)ccc2O[C@@H]1CN(C)CC1CC1
C[C@@H]1CN([C@@H](C)CO)C(=O)c2cc(NS(=O)(=O)c3ccccc3)ccc2O[C@@H](C)CCCCO[C@@H]1CN(C)S(=O)(=O)c1cccs1
O=C(Cn1cnc([N+](=O)[O-])n1)Nc1c(Cl)cccc1Cl
COc1ccc(CN(C)C[C@H]2Oc3c(NS(=O)(=O)c4ccc(Cl)cc4)cccc3C(=O)N([C@H](C)CO)C[C@H]2C)cc1
Cn1c(COc2ccccc2)nnc1SCc1nc2ccccc2c(=O)[nH]1
Cc1noc(C)c1NC(=O)N(C)C[C@H]1Oc2c(NC(=O)c3nc4ccccc4s3)cccc2C(=O)N([C@@H](C)CO)C[C@@H]1C
COc1ccc(CN(C)C[C@H]2Oc3c(NC(=O)NC4CCCCC4)cccc3C(=O)N([C@@H](C)CO)C[C@@H]2C)cc1
Cc1noc(C)c1NC(=O)N(C)C[C@@H]1OCCCC[C@@H](C)Oc2ccc(NC(=O)C3CCCCC3)cc2C(=O)N([C@H](C)CO)C[C@@H]1C
CC1(C)C[C@H](O)C[C@@]2(C)[C@H]1[C@H](O)C=C1COC(=O)[C@@]12O
C[C@H](CO)N1C[C@H](C)[C@H](CN(C)C)Oc2ncc(C#Cc3ccc(F)cc3)cc2C1=O
C[C@@H]1CC[C@]2(C(=O)O)CC[C@]3(C)C(=CCC4[C@@]5(C)CC[C@H](O)[C@](C)(C(=O)O)C5CC[C@]43C)C2[C@]1(C)O (stereo not given in full)
Cc1noc(C)c1S(=O)(=O)Nc1ccc2c(c1)C(=O)N([C@@H](C)CO)C[C@@H](C)[C@@H](CN(C)Cc1ccccc1)OCCCC[C@H](C)O2
CC(C)NC(=O)N(C)C[C@H]1OCCCC[C@H](C)Oc2ccc(NC(=O)Nc3ccc(C(F)(F)F)cc3)cc2C(=O)N([C@H](C)CO)C[C@@H]1C
CC(C)NC(=O)Nc1ccc2c(c1)CC(=O)N([C@@H](C)CO)C[C@@H](C)[C@@H](CN(C)S(=O)(=O)c1ccccc1)O2
C[C@@H]1CN([C@@H](C)CO)C(=O)c2cc(N(C)C)ccc2O[C@@H](C)CCCCO[C@H]1CN(C)Cc1ccncc1
C[C@@H]1CN([C@@H](C)CO)C(=O)Cc2cc(NC(=O)Nc3ccc4c(c3)OCO4)ccc2O[C@@H]1CN(C)C(=O)Nc1ccc2c(c1)OCO2
C[C@@H]1CCCCO[C@H](CN(C)C(=O)NC2CCCCC2)[C@H](C)CN([C@@H](C)CO)C(=O)c2cc(NC(=O)C3CCCCC3)ccc2O1
COc1ccc(C#Cc2ccc3c(c2)[C@]2(C(=O)N3)[C@H](C(=O)N3CCCCCCC3)[C@H]3C(=O)O[C@H](c4ccccc4)[C@H](c4ccccc4)N3[C@@H]2c2ccc(O)cc2)cc1
COc1cc([C@H](Cc2ccccc2)NC(C)=O)oc(=O)c1
C[C@H](CO)N1C[C@H](C)[C@@H](CN(C)C)Oc2ccc(NS(=O)(=O)c3cccs3)cc2C1=O
COc1ccc(NC(=O)Nc2ccc3c(c2)C(=O)N([C@H](C)CO)C[C@H](C)[C@@H](CN(C)S(=O)(=O)c2ccc(OC)cc2)OCCCC[C@H](C)O3)cc1
C[C@@H]1CN([C@@H](C)CO)C(=O)c2cc(NS(=O)(=O)c3ccccc3)ccc2O[C@@H](C)CCCCO[C@H]1CN(C)S(=O)(=O)c1cccs1
C[C@H](CO)N1C[C@H](C)[C@@H](CN(C)C(=O)Nc2ccccc2)Oc2ccc(NC(=O)C3CC3)cc2CC1=O
Cc1noc(C)c1NC(=O)N(C)C[C@@H]1Oc2ccc(NC(=O)CCN3CCOCC3)cc2CC(=O)N([C@H](C)CO)C[C@@H]1C
CC(C)NC(=O)N(C)C[C@@H]1OCCCC[C@@H](C)Oc2ccc(NC(=O)Cc3ccccc3)cc2C(=O)N([C@H](C)CO)C[C@H]1C
C[C@@H]1CN([C@H](C)CO)C(=O)c2cc(NC(=O)NC3CCCCC3)ccc2O[C@H]1CN(C)C(=O)Nc1ccccc1
C[C@@H]1CCCCO[C@H](CN(C)S(=O)(=O)c2cccs2)[C@H](C)CN([C@@H](C)CO)C(=O)c2cc(NS(=O)(=O)c3cccs3)ccc2O1
C[C@@H]1CN([C@@H](C)CO)C(=O)Cc2cc(NS(C)(=O)=O)ccc2O[C@@H]1CN(C)Cc1ccc2c(c1)OCO2
C[C@H](CO)N1C[C@H](C)[C@@H](CN(C)Cc2ccc(C(=O)O)cc2)Oc2ccc(NC(=O)Cn3cnnn3)cc2CC1=O
N#Cc1c(-c2ccccc2)cc(-c2ccccc2)nc1SCC(=O)O
COC(=O)C1(Cc2ccc(O)c(CC3OC3(C)C)c2)OC(=O)C(=O)C1c1ccc(O)cc1 (stereo not given)
C[C@H](CO)N1C[C@H](C)[C@H](CN(C)C(=O)Nc2ccccc2)Oc2ccc(NC(=O)C3CC3)cc2CC1=O
C[C@H]1CCCCO[C@H](CN(C)C(=O)Nc2ccccc2)[C@@H](C)CN([C@@H](C)CO)C(=O)c2cc(NC(=O)CCC(F)(F)F)ccc2O1
